Data: PubChem BioAssay AID602252 (Broad Institute, 2012)
Hit rate of the full screen: of about 300,000 compounds, about 2,700 (0.9%) were called active.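 The calls were made as follows: active = mean inhibition of at least 30% with at least half of replicates also reaching 30%; inconclusive = no clear call, values can overlap the other calls; inactive = the rest.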 Many of the other results were omitted from the sample, so actives are more common in it than they were.

What follows are compounds tested against Golgi-associated PDZ and coiled-coil motif-containing protein (Homo sapiens) (UniProt Q9HD26) (assay: untagged CAL PDZ binding inhibitors, primary screen, biochemical, fluorescence polarization, HTS (AID 602252;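 also: 0% = DMSO neutral control and 100% = excess unlabeled competitor peptide PRC23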)). Conditions: purified CAL PDZ, TMR-peptide fluorescence polarization, 1 h; at 24.9 µM; hits give high values.
In the case of `O=C(c1ccccc1)C(O)(CN1CCCCC1)c1ccccc1` (stereo not given), the inhibition is reported as -5.06% (inactive).
For `COc1ccccc1-n1c(O)c(C=NC2CC2)c(=O)[nH]c1=O`, the inhibition was -5.85% (inactive).
With `Cc1ccc(-n2c(C)cc(/C=C3\C(=O)NC(=O)N(C)C3=O)c2C)cc1C` the inhibition was 0.186% (inactive).
With `CC(=NCC1CCCO1)c1c(O)n(-c2ccccc2)c(=O)[nH]c1=O` (stereo not given) the inhibition was -0.888% (inactive).
`CCC(C)(O)C(=O)OC1C(=O)OC2CC3C(C)=CC(=O)C(O)C3(C)C3C4(O)OCC23C1C(C)C4O` (stereo not given) was tested, and the inhibition was -3% (inactive).
In the case of `CC(=O)OC1C2(CC3N4C(=O)C5(CO)SSC4(CC31O)C(=O)N5C)OC(C)C(C)(C)C2=O` (stereo not given), the inhibition is reported as 1.68% (inactive).
With `CCOC(=O)CC(SP1(=S)OCC2(CCCCO2)C(C2CCCCO2)O1)C(=O)OCC` (stereo not given) the inhibition was 0.015% (inactive).
In the case of `CC1C(=O)OC2CCN3CC=C(COC(=O)C(C)(O)C1(C)O)C23` (stereo not given), the inhibition is reported as 56.3% (active).
With `CC=C(C)C(=O)OC1CCN2CC=C(COC(=O)C(O)(C(C)OC)C(C)(C)O)C12` (stereo not given) the inhibition was -2.7% (inactive).
In the case of `CCOC(=O)C1(c2ccccc2)CCN(CC(O)c2ccc(NC(C)=O)cc2)CC1` (stereo not given), the inhibition is reported as -0.121% (inactive).
With `COC1C(O)C(C)OC(OC2CCC3(C=O)C(CCC4C3CCC3(C)C(C5=CC(=O)OC5)CCC43O)C2)C1O` (stereo not given) the inhibition was -0.006% (inactive).
`Cc1cc(C=C2C(=O)NC(=O)NC2=O)c(C)n1-c1ccncc1` was tested, and the inhibition was 49.2% (active).
For `Cc1ccc(-n2c(O)c(C=NCC3CCCO3)c(=O)[nH]c2=O)c(C)c1` (stereo not given), the inhibition was 62.7% (active).
With `Cc1ccnc(-n2c(C)cc(/C=C3\C(=O)NC(=S)N(C)C3=O)c2C)c1` the inhibition was -1.9% (inactive).
For `CC12CCC(O)CC1CCC1C2CCC2(C)C(C(=O)CC(O)C(F)(F)F)CCC12` (stereo not given), the inhibition was -6.37% (inactive).
